Laboratory results reported in the supplement of paper PMC9948646.
Values without a mark were called inactive.

The compounds below were run on gramicidin D channels in DC22:1PC lipid vesicles (bilayer-modifying potency) (assay: initial Tl+ fluorescence quench rate relative to no-drug control (NormRate, gramicidin monomer-dimer shift) (ratio (fold of control)); higher = stronger bilayer-modifying effect (equilibrium shifted toward conducting dimers), active = 1.5 or more). Conditions: 10 µM; lipid concentration 50 µM; temperature: 25 °C.
Procedure: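 Stopped-flow fluorescence quench assay: ANTS-loaded DC22:1PC large unilamellar vesicles doped with gramicidin D (1:2000), 50 µM lipid, equilibrated 10 min with 10 µM drug (0.1% DMSO), mixed with Tl+ quench buffer at 25°C. Initial quench rate (Tl+ influx) was fitted with a modified stretched exponential and normalised to the no-drug control rate (NormRate); duplicates from two independent LUV preparations (triplicates for 7 drugs).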

SMILES	initial Tl+ fluorescence quench rate
COc1cc(C2=NCCN2)cc2cc(-c3ccc(C4=NCCN4)cc3)oc12	1.1
Cc1cc(C)nc(-n2nc(C)cc2Nc2ccccc2)n1	1.32
O=C(Nc1ccnc(-c2cccnc2)n1)c1cc(C(F)(F)F)cc(C(F)(F)F)c1	1.2
O=C(NC1CCCCC1)N1CCN(Cc2ccc3c(c2)OCO3)CC1	1.13
CC[P](CC)(CC)=[Au][S][C@H]1O[C@@H](COC(C)=O)[C@H](OC(C)=O)[C@@H](OC(C)=O)[C@@H]1OC(C)=O	1.07
[H]/N=C(\N)N[C@H]1[C@@H](O)[C@@H](O)[C@H](O[C@H]2O[C@H](C)[C@](O)(C=O)[C@H]2O[C@H]2O[C@@H](CO)[C@@H](O)[C@@H](O)[C@@H]2NC)[C@@H](N/C(N)=N/[H])[C@H]1O	1.05
CCOC(=O)c1noc(N)c1-c1ccccc1	1.03
c1ccc(C[C@@H]2CN(c3nccc(Oc4ccc(-n5ccnc5)cc4)n3)CCN2)cc1	1.26
CS(=O)(=O)Cc1nc2ccccc2oc1=O	1.08
COC(=O)c1c(NC(=O)c2c(F)c(F)c(F)c(F)c2F)sc2c1CCCCC2	1.72 (active)
c1ccc(Oc2ccc(-c3cc(N4CCNCC4)[nH]n3)cc2)cc1	1.44
Clc1ccc(CCNc2cc(-c3ccccc3)nc3ncnn23)cc1	1.3
CN(C)CCNC(=O)N1CCCN(c2ncnc3cc(-c4ccccc4)sc23)CC1	1.11
COc1ccc(N(CCc2cccc(C)n2)C(=O)C2CCCCC2)cc1	1.41
O=C(COc1cccc(F)c1)Nc1nc(-c2ccccn2)cs1	1.16
CC[C@@H]([C@H](C)O)n1ncn(-c2ccc(N3CCN(c4ccc(OC[C@@H]5CO[C@@](Cn6cncn6)(c6ccc(F)cc6F)C5)cc4)CC3)cc2)c1=O	7.69 (active)
Cc1ccc(S(=O)(=O)Nc2ccc(CN3CCN(C(=O)c4cccc(C#N)c4)CC3)cc2)cc1	1.5 (active)
CCc1ccc([C@@H](NCc2nc(N)nc(N(C)C)n2)C(C)C)cc1	1.08
O=C(Nc1cccnc1)c1c(O)c2cccc3c2n(c1=O)CC3	1.07
Cc1ccc2oc(-c3cc(NC(=O)Cc4ccccc4)ccc3Cl)nc2c1	1.18

SMILES	initial Tl+ fluorescence quench rate
O=C(NCc1nnc2n1CCCCC2)c1ccc(-c2ccc(F)cc2)o1	1.08
CCCCS(=O)(=O)Nc1ccc2cnn(C)c2c1	1.36
Cc1ccc(Oc2ccc(NC(=O)CNc3ccccc3N3CCCC3=O)cc2)cc1	4.66 (active)
OCc1ccc(-c2cncc(Nc3cccc(Cl)c3)c2)cc1	2.64 (active)
CC(C)(C)n1nc(-c2ccccc2)c2c(N)ncnc21	1.03
Cc1ccc2nc(Cl)c(CNCc3cccs3)cc2c1	1.03
CCN(CC)C(=O)N1CCN(C)CC1	1.1
O=C(Nc1cccc(Cl)c1)c1cnc(N2CCN(c3ccncc3)CC2)c(Cl)c1	3.74 (active)
CC1=Nc2ccc(Cl)cc2[C@H](c2ccccc2)N1CCNC(=O)CN(C)C	1.07
Cc1ccc2[nH]c([C@H]3CCCNC3)c(-c3ccncc3)c2c1	1.42
CS(=O)(=O)N1CCC(Cn2nc(Cc3cccc4ccccc34)c3c(N)ncnc32)CC1	1.47
Cc1cc(OCC(=O)Nc2ccc(C(C)C)cc2)n(C)c(=O)c1C#N	1.25
CNC(=O)CNc1nc(-c2ccccn2)nc2scc(-c3ccccc3)c12	5.21 (active)
CCOc1ccc(-c2nc(CNCCc3ccc(F)cc3)cs2)cc1	1.44
CCCS(=O)(=O)N1CCC(CO)(Cc2ccccc2C(F)(F)F)CC1	1.62 (active)
CC(=O)Nc1ccc(-c2noc(C[C@@H]3CCCN(Cc4cccc(F)c4C)C3)n2)cc1	1.29
COc1ccc(-c2nn(C(C)C)c3ncnc(N)c23)cc1OC	1.01
CC(=O)NC[C@@H]1CN(c2ccc(N3CCOCC3)c(F)c2)C(=O)O1	1.08
CC(C)(C)c1cnc(NC(=O)c2ccccc2O)s1	2.31 (active)
COc1cccc(OC)c1C(=O)Nc1ccc(Cl)c(-c2nc3ccccc3s2)c1	3.12 (active)
